# Screening results deposited in PubChem by National Center for Advancing Translational Sciences (NCATS).
# FMDV inh – foot and mouth disease virus antiviral activity; 410,000 compounds, 1.2% hits; FMDV antiviral cell-based qHTS; AID 1159524; Potency, µM (top dose mostly 57.9 µM), for the others: top-dose activity change, negative = inhibition, usual class: inhibitors; calls by dose curve; tested in HEK293T cells; also: read-out not given here; potency is read from the fitted curve at half-maximal effect; nearly all actives have a fitted effect of over 45% in size
# VACV mCherry inh – inhibitors of vaccinia virus infection (mCherry reporter signal); Vaccinia virus mCherry reporter infection, fluorescence; Potency, µM (doses to about 36.5 µM), without a hit: top-dose activity change, negative = inhibition, usual class: inhibitors; 310,000 compounds, 0.63% hits; calls by dose curve; tested in A549 cells; also: potency is read from the fitted curve at half-maximal effect; nearly all actives have a fitted effect of over 35% in size
# FBPA Giardia inh – inhibitors of Giardia lamblia fructose-1,6-bisphosphate aldolase. A8B2U2. purified Giardia FBPA. Potency, µM (titrated, usually from 59.6 µM), for inactives: at the highest dose activity, negative = inhibition, hits mostly inhibitors. 290,000 compounds, 0.71% hits; also: potency is read from the fitted curve at half-maximal effect; nearly all actives have a fitted effect of over 55% in size
# Target sequence (A8B2U2 whole entry, looked up): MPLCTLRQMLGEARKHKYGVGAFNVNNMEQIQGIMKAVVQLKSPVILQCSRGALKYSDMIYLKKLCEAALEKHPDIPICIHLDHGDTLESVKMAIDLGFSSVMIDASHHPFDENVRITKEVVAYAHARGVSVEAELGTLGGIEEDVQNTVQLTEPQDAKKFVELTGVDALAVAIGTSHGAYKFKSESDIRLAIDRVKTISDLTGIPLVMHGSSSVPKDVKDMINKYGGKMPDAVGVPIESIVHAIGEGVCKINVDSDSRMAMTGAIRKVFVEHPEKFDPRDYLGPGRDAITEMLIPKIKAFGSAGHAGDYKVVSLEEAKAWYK
#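 Giardia FBPA (40 nM reagent) was preincubated 10 min at RT with compound (up to 57.5 uM final), then substrate plus GAPDH/TPI/NAD/arsenate coupling system with diaphorase/resazurin was added; resorufin fluorescence (525/598 nm) was read after 20 min.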
# HCV inh – blocks hepatitis C virus. Huh7.5.1 HCVcc-Cre infection, luciferase reporter, 44 h. AID 651820. Potency, µM (doses to about 41.8 µM), for inactives: top-dose activity change, negative = inhibition, hits mostly inhibitors. 340,000 compounds, 3.4% hits; also: potency is read from the fitted curve at half-maximal effect
#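 Whole-lifecycle infectious HCVcc-Cre system; cells 1,000/well, compound then virus (~0.5 moi) added 4 h after plating, 44 h culture. Luciferase read 15 sec following 15 min substrate incubation, room temp.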
# HCMV inh – inhibitors of human cytomegalovirus; HFF cells, HCMV-luciferase reporter, 72 h; active compounds read low; activity change, negative = inhibition, % at 57.5 µM; 410,000 compounds, 4.5% hits; in the data active = activity change below about -60%; inconclusive = no clear call, values can overlap the other calls; inactive = above about -39%
#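 Screen run at 2 compound doses on HFFs infected with reporter HCMV, MOI 1 PFU/cell. Luciferase activity from cell lysates at 72 h post infection gave inhibition relative to buffer-only and Salinomycin wells.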
# Vaccinia Venus – vaccinia inhibition (Venus reporter); Potency, µM (series often up to 36.5 µM), for inactives: at the top dose activity change, negative = inhibition, usual class: inhibitors; Vaccinia virus Venus reporter expression, fluorescence; 330,000 compounds, 0.46% hits; calls by dose curve; tested in A549 cells; also: potency is read from the fitted curve at half-maximal effect; nearly all actives have a fitted effect of over 30% in size
# Active calls of the source: *; i = inactive; ? = inconclusive; / = no result shown; ! = not confirmed by another sample; [ ] = remark or other dose. This is a sample that favours compounds with a hit; in the whole collection about 7.5% have one here. Unless noted, calls follow the shape of the dose curve; as a rule, active = well fitted curve in the direction sought with a large enough effect; inconclusive = small, poorly fitted or top-dose-only effect, or another doubt; inactive = no such curve, though single readings can be large; an effect the other way counts as inactive or inconclusive. % is scaled to controls: 0 for no effect and ±100 for the full control effect.
SMILES,FMDV inh,VACV mCherry inh,FBPA Giardia inh,HCV inh,HCMV inh,Vaccinia Venus
O=C(c1ccc2c(c1)N(Cc1cccc(Cl)c1)C(=O)c1ccccc1S2(=O)=O)N1CCN(Cc2ccccc2)CC1,-13%,-17%,/,/,-67*,-11%
COc1ccc(NC(=S)NCCc2ccccc2)c(OC)c1,-3%,/,-2%,22µM*,6,/
COc1ccc(NC(=O)CCS(=O)(=O)c2nc(-c3ccc4c(c3)OCO4)cc(C(F)(F)F)n2)cc1OC,-6%,-8%,/,/,10,0%
Cc1ccc(NC(=O)CC(=O)Nc2ccc(C)c(C)c2)cc1C,-2%,-12%,4%,-12%,22,-4%
O=C(COc1ccccc1C(=O)Nc1ccccc1)Nc1cccc(Cl)c1,/,-7%,/,/,/,-28%
Cc1ccc(S(=O)(=O)N2CCN(C(=O)CCc3nc4ccccc4c(=O)[nH]3)CC2)c(C)c1,?,-9%,/,-6%,18,?
CCN1C(=O)/C(=C\N(C)C)S/C1=N\S(=O)(=O)c1ccc(C)cc1,-3%,-7%,4%,6%,-6,-5%
CCOC(=O)c1c(C)oc2ncnc(N3CCN(c4ccccc4)CC3)c12,28µM*,-18%,/,/,-24,-21%
N#Cc1c(NCCCO)nc(-c2ccco2)c2c1CCCC2,-23%,/,-27%,10µM*,-21,-25%
Cc1ccc(S(=O)(=O)c2cn(C)c3cc(N4CCN(C)CC4)c(F)cc3c2=O)c(C)c1,12%,/,/,13µM*,-20,/
CC(=O)Nc1ccc(-c2ccnc3c2CC(C)(C(=O)Nc2cccc(Oc4ccccc4)c2)O3)cc1 (stereo not given),0%,?,/,/,-39,?
COc1cc(NC(=O)c2csc(N)n2)cc(C(=O)Nc2cccc(C(F)(F)F)c2)c1,25µM*,?,-5%,?,-67*!,?
COc1ccc2c(c1)-c1nc(NC(=O)c3ccccc3F)sc1CC2,-11%,-26%,/,/,-33,-18%
COc1ccc(CN2C(=O)C(n3c(C)ccc3C)c3ccccc32)cc1 (stereo not given),/,/,/,/,-7,/
COc1ccc(NC(=O)CN2CCN(C(=O)N3CCOCC3)CC2)cc1,-4%,-12%,-9%,15%,15,-12%
CCN(CC)C(=O)CSc1nnc2nnc3cc(C)ccc3n12,-18%,-13%,2%,4%,-67*,11%
O=C(CCc1nnc2n(Cc3ccc(Cl)cc3)c(=O)c3ccccc3n12)NCCCN1CCOCC1,-8%,/,10%,-19%,15,/
CC(Oc1ccc(Cl)cc1Cl)C(=O)NNC(=O)c1cccnc1 (stereo not given),0%,/,0%,14%,-21,/
CCCc1cc(-c2n[nH]c(C(=O)OCC)c2-c2cscn2)c(O)cc1O,35µM*,/,-9%,?,-87*,/
O=C(CCS(=O)(=O)c1nc(-c2cccs2)cc(C(F)(F)F)n1)Nc1cccc(O)c1,22µM*,-19%[7.34 µM],/,/,-99*,-16%[7.34 µM]
OCCN(CCO)c1nc(N2CCCCC2)c2nc(N(CCO)CCO)nc(N3CCCCC3)c2n1,32µM*!,?,-7%,/,17,?
Cc1cccc(C)c1OCc1cc(C(=O)N(Cc2c(C)nn(C)c2C)C2CC2)no1,20µM*,-11%[7.34 µM],-4%,10µM*,0,-20%[7.34 µM]
COc1cccc(C(=O)C2CCCN(Cc3cccn3-c3ccccn3)C2)c1 (stereo not given),-26%,-3%,8%,-25%,-63*,-19%
Cc1cccc(NC(=O)CSc2nc3ccccc3c(=O)n2C)c1,?,i,2%,10µM*,?,-11%
CC(C)C[C@H]1CNC(=S)N1CC1CCCN1C[C@H](Cc1ccccc1)N1C[C@H](Cc2ccc(O)cc2)N(CC2CCCCCC2)C1=S (stereo not given in full),?,?,/,6.3µM*,-101*,?
CC(C)(C)C1CCN2CCCC(c3ccc([N+](=O)[O-])cc3)(C1)C21OCCO1 (stereo not given),?,-4%,/,/,-22,-9%
Cc1cc(C)c(S(=O)(=O)NCc2ccncc2)c(C)c1,-2%,?,3%,?,-84*,?
O=C1CN(C(=O)COc2ccc(Cl)cc2Cl)c2ccccc2N1,4%,i,/,?,-8,-7%
